Results as given in PubChem BioAssay AID1159580 (chemical genetic matrix, 2015).
The campaign covered roughly 5,500 compounds. About 2,000 (36%) were called active. Roughly 18% stayed inconclusive and do not appear here. Some of the results follow. Values without a mark were called inactive. Rule as the data show it: active = normalized growth mostly below about 0.91 (no sharp cut-off); inconclusive = no clear call, values can overlap the other calls; inactive = mostly above about 0.92.

Experiment: chemical genetic growth profiling, strain panel (AID 1159580);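 also: tested at 20 µM; growth read once vehicle control cultures reached saturation at 30 °C; 1 = growth at the plate median or of vehicle wells; lower values mean less growth of the strain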
Conditions: S. cerevisiae deletion strains, growth OD
[1] = locus YAR019C, strain CDC15, hits give low values
[2] = locus YBL105C, strain PKC1, hits give low values
[3] = locus YBR135W, strain CKS1, hits give low values
[4] = locus YBR136W, strain MEC1, hits give low values
[5] = locus YBR160W, strain CDC28, hits give low values
[6] = locus YDL017W, strain CDC7, hits give low values
[7] = locus YDL028C, strain MPS1, hits give low values
[8] = locus YDL101C, strain DUN1, hits give low values
[9] = locus YDL108W, strain KIN28, hits give low values
[10] = locus YDL132W, strain cdc53, hits give low values
[11] = locus YDL214C, strain PRR2, hits give low values
[12] = locus YDR052C, strain DBF4, hits give low values
[13] = locus YDR054C, strain cdc34, hits give low values
[14] = locus YDR226W, strain ADK1, hits give low values
[15] = locus YDR477W, strain SNF1, hits give low values
[16] = locus YER123W, strain YCK3, hits give low values
[17] = locus YER133W, strain GLC7, hits give low values
[18] = locus YFL009W, strain cdc4, hits give low values
[19] = locus YFL029C, strain CAK1, hits give low values
[20] = locus YFR003C, strain YPI1, hits give low values
[21] = locus YFR019W, strain FAB1, hits give low values
[22] = locus YFR028C, strain CDC14, hits give low values
[23] = locus YGR040W, strain KSS1, hits give low values
[24] = locus YGR052W, strain FMP48, hits give low values
[25] = locus YGR092W, strain DBF2, hits give low values
[26] = locus YHR030C, strain SLT2, hits give low values
[27] = locus YHR079C, strain IRE1, hits give low values
[28] = locus YHR082C, strain KSP1, hits give low values
[29] = locus YHR205W, strain SCH9, hits give low values
[30] = locus YIL147C, strain SLN1, hits give low values
[31] = locus YJL095W, strain BCK1, hits give low values
[32] = locus YJL128C, strain PBS2, hits give low values
[33] = locus YJL157C, strain FAR1, hits give low values
[34] = locus YJR016C, strain ILV3, hits give low values
[35] = locus YJR066W, strain TOR1 (second series), hits give low values
[36] = locus YJR066W, strain TOR1, hits give low values
[37] = locus YKL048C, strain ELM1, hits give low values
[38] = locus YKL067W, strain YNK1, hits give low values
[39] = locus YKL101W, strain HSL1, hits give low values
[40] = locus YKL193C, strain SDS22, hits give low values
[41] = locus YKL203C, strain TOR2, hits give low values
[42] = locus YLR113W, strain HOG1, hits give low values
[43] = locus YLR133W, strain CKI1, hits give low values
[44] = locus YLR403W, strain SFP1, hits give low values
[45] = locus YML070W, strain DAK1, hits give low values
[46] = locus YMR001C, strain CDC5, hits give low values
[47] = locus YMR205C, strain PFK2 (second series), hits give low values
[48] = locus YMR277W, strain FCP1, hits give low values
[49] = locus YNL006W, strain LST8, hits give low values
[50] = locus YNL020C, strain ARK1, hits give low values
[51] = locus YNL161W, strain CBK1, hits give low values
[52] = locus YNL183C, strain NPR1, hits give low values
[53] = locus YNL207W, strain RIO2, hits give low values
[54] = locus YNL222W, strain SSU72, hits give low values
[55] = locus YNL307C, strain MCK1 (second series), hits give low values
[56] = locus YOL078W, strain AVO1, hits give low values
[57] = locus YOL136C, strain PFK27, hits give low values
[58] = locus YOR061W, strain CKA2, hits give low values
[59] = locus YOR119C, strain RIO1, hits give low values
[60] = locus YOR231W, strain MKK1, hits give low values
[61] = locus YOR329C, strain SCD5, hits give low values
[62] = locus YPL031C, strain PHO85, hits give low values
[63] = locus YPL153C, strain RAD53, hits give low values
[64] = locus YPL204W, strain HRR25, hits give low values
[65] = locus YPL209C, strain IPL1, hits give low values
[66] = locus YPL256C, strain CLN2, hits give low values
[67] = locus YPR025C, strain CCL1, hits give low values
[68] = locus YPR106W, strain ISR1, hits give low values
[69] = locus YPR111W, strain DBF20, hits give low values
[70] = strain NNK1, hits give low values
[71] = strain TSCII, hits give low values

## CCCCNC(=S)N/N=C\c1cc(Cl)cc(Cl)c1O
[1]
  normalized growth: 0.929
[2]
  normalized growth: 0.928
[3]
  normalized growth: 0.922
[4]
  normalized growth: 0.924
[5]
  normalized growth: 0.941
[6]
  normalized growth: 0.926
[7]
  normalized growth: 0.926
[8]
  normalized growth: 0.97
[9]
  normalized growth: 0.922
[10]
  normalized growth: 0.917
[11]
  normalized growth: 0.65 (active)
[12]
  normalized growth: 0.941
[13]
  normalized growth: 0.914
[14]
  normalized growth: 0.924
[15]
  normalized growth: 0.513 (active)
[16]
  normalized growth: 0.519 (active)
[17]
  normalized growth: 0.601 (active)
[18]
  normalized growth: 0.913
[19]
  normalized growth: 0.936
[20]
  normalized growth: 0.918
[21]
  normalized growth: 0.785
[22]
  normalized growth: 0.924
[23]
  normalized growth: 0.531 (active)
[24]
  normalized growth: 0.195 (active)
[25]
  normalized growth: 0.35 (active)
[26]
  normalized growth: 0.275 (active)
[27]
  normalized growth: 0.601
[28]
  normalized growth: 0.242 (active)
[29]
  normalized growth: 0.236 (active)
[30]
  normalized growth: 0.923
[31]
  normalized growth: 0.352 (active)
[32]
  normalized growth: 0.897
[33]
  normalized growth: 0.63 (active)
[34]
  normalized growth: 0.922
[35]
  normalized growth: 0.58 (active)
[36]
  normalized growth: 0.289 (active)
[37]
  normalized growth: 0.637 (active)
[38]
  normalized growth: 0.676 (active)
[39]
  normalized growth: 0.385 (active)
[40]
  normalized growth: 0.916
[41]
  normalized growth: 0.249 (active)
[42]
  normalized growth: 0.444 (active)
[43]
  normalized growth: 0.49 (active)
[44]
  normalized growth: 0.302 (active)
[45]
  normalized growth: 0.603 (active)
[46]
  normalized growth: 0.913
[47]
  normalized growth: 0.603 (active)
[48]
  normalized growth: 0.905
[49]
  normalized growth: 0.934
[50]
  normalized growth: 0.44 (active)
[51]
  normalized growth: 0.932
[52]
  normalized growth: 0.318 (active)
[53]
  normalized growth: 0.922
[54]
  normalized growth: 0.933
[55]
  normalized growth: 0.362 (active)
[56]
  normalized growth: 0.912
[57]
  normalized growth: 0.713
[58]
  normalized growth: 0.538 (active)
[59]
  normalized growth: 0.343 (active)
[60]
  normalized growth: 0.591
[61]
  normalized growth: 0.924
[62]
  normalized growth: 0.477 (active)
[63]
  normalized growth: 0.495 (active)
[64]
  normalized growth: 0.488 (active)
[65]
  normalized growth: 0.928
[66]
  normalized growth: 0.457 (active)
[67]
  normalized growth: 0.931
[68]
  normalized growth: 0.908
[69]
  normalized growth: 0.933
[70]
  normalized growth: 0.787 (active)
[71]
  normalized growth: 0.918

## COCCCNC(=S)N/N=C\c1cc(Cl)cc(Cl)c1O
[1]
  normalized growth: 0.958
[2]
  normalized growth: 0.946
[3]
  normalized growth: 0.957
[4]
  normalized growth: 0.956
[5]
  normalized growth: 0.965
[6]
  normalized growth: 0.951
[7]
  normalized growth: 0.951
[8]
  normalized growth: 0.959
[9]
  normalized growth: 0.961
[10]
  normalized growth: 0.958
[11]
  normalized growth: 0.942
[12]
  normalized growth: 0.956
[13]
  normalized growth: 0.947
[14]
  normalized growth: 0.951
[15]
  normalized growth: 0.914
[16]
  normalized growth: 0.944
[17]
  normalized growth: 0.924
[18]
  normalized growth: 0.952
[19]
  normalized growth: 0.958
[20]
  normalized growth: 0.954
[21]
  normalized growth: 0.962
[22]
  normalized growth: 0.968
[23]
  normalized growth: 0.927
[24]
  normalized growth: 0.942
[25]
  normalized growth: 0.783
[26]
  normalized growth: 0.797 (active)
[27]
  normalized growth: 0.903
[28]
  normalized growth: 0.983
[29]
  normalized growth: 0.853
[30]
  normalized growth: 0.957
[31]
  normalized growth: 0.904
[32]
  normalized growth: 0.924
[33]
  normalized growth: 0.918
[34]
  normalized growth: 0.957
[35]
  normalized growth: 0.887
[36]
  normalized growth: 0.957
[37]
  normalized growth: 0.936
[38]
  normalized growth: 0.953
[39]
  normalized growth: 0.946
[40]
  normalized growth: 0.953
[41]
  normalized growth: 0.953
[42]
  normalized growth: 0.904
[43]
  normalized growth: 0.924
[44]
  normalized growth: 0.889
[45]
  normalized growth: 0.95
[46]
  normalized growth: 0.956
[47]
  normalized growth: 0.943
[48]
  normalized growth: 0.962
[49]
  normalized growth: 0.963
[50]
  normalized growth: 0.903
[51]
  normalized growth: 0.959
[52]
  normalized growth: 0.988
[53]
  normalized growth: 0.957
[54]
  normalized growth: 0.962
[55]
  normalized growth: 0.909
[56]
  normalized growth: 0.962
[57]
  normalized growth: 0.953
[58]
  normalized growth: 0.951
[59]
  normalized growth: 0.989
[60]
  normalized growth: 0.943
[61]
  normalized growth: 0.96
[62]
  normalized growth: 0.904
[63]
  normalized growth: 0.903
[64]
  normalized growth: 0.882
[65]
  normalized growth: 0.962
[66]
  normalized growth: 0.859 (active)
[67]
  normalized growth: 0.961
[68]
  normalized growth: 0.955
[69]
  normalized growth: 0.96
[70]
  normalized growth: 0.955
[71]
  normalized growth: 0.956

## CCOC(=O)N/N=C\c1cc(Cl)cc(Cl)c1O
[1]
  normalized growth: 0.948
[2]
  normalized growth: 0.95
[3]
  normalized growth: 0.928
[4]
  normalized growth: 0.951
[5]
  normalized growth: 0.938
[6]
  normalized growth: 0.941
[7]
  normalized growth: 0.942
[8]
  normalized growth: 0.95
[9]
  normalized growth: 0.935
[10]
  normalized growth: 0.914
[11]
  normalized growth: 0.824
[12]
  normalized growth: 0.946
[13]
  normalized growth: 0.928
[14]
  normalized growth: 0.926
[15]
  normalized growth: 0.741
[16]
  normalized growth: 0.765
[17]
  normalized growth: 0.828
[18]
  normalized growth: 0.94
[19]
  normalized growth: 0.931
[20]
  normalized growth: 0.942
[21]
  normalized growth: 0.87
[22]
  normalized growth: 0.938
[23]
  normalized growth: 0.737
[24]
  normalized growth: 0.665
[25]
  normalized growth: 0.251 (active)
[26]
  normalized growth: 0.512 (active)
[27]
  normalized growth: 0.626
[28]
  normalized growth: 0.655
[29]
  normalized growth: 0.586
[30]
  normalized growth: 0.943
[31]
  normalized growth: 0.535
[32]
  normalized growth: 0.877
[33]
  normalized growth: 0.785
[34]
  normalized growth: 0.935
[35]
  normalized growth: 0.743
[36]
  normalized growth: 0.473 (active)
[37]
  normalized growth: 0.72 (active)
[38]
  normalized growth: 0.814
[39]
  normalized growth: 0.74
[40]
  normalized growth: 0.932
[41]
  normalized growth: 0.756
[42]
  normalized growth: 0.67 (active)
[43]
  normalized growth: 0.727 (active)
[44]
  normalized growth: 0.425 (active)
[45]
  normalized growth: 0.789
[46]
  normalized growth: 0.948
[47]
  normalized growth: 0.714 (active)
[48]
  normalized growth: 0.936
[49]
  normalized growth: 0.956
[50]
  normalized growth: 0.679 (active)
[51]
  normalized growth: 0.947
[52]
  normalized growth: 0.556 (active)
[53]
  normalized growth: 0.931
[54]
  normalized growth: 0.934
[55]
  normalized growth: 0.621 (active)
[56]
  normalized growth: 0.94
[57]
  normalized growth: 0.784
[58]
  normalized growth: 0.471 (active)
[59]
  normalized growth: 0.729
[60]
  normalized growth: 0.69
[61]
  normalized growth: 0.943
[62]
  normalized growth: 0.747
[63]
  normalized growth: 0.67 (active)
[64]
  normalized growth: 0.706
[65]
  normalized growth: 0.944
[66]
  normalized growth: 0.641 (active)
[67]
  normalized growth: 0.934
[68]
  normalized growth: 0.918
[69]
  normalized growth: 0.92
[70]
  normalized growth: 0.92
[71]
  normalized growth: 0.952
